± gives the standard deviation.
Legend:
[1] = system: MILI (PIWIL2) piRISC loaded with piRNA #1 (26 nt); assay: pre-steady-state target cleavage rate (min^-1); guide: piRNA #1 5'p-UGAGGUAGUAGGUUGUAUAGUAUCCA; higher = faster piRNA-guided slicing of the target; conditions: auxiliary factor: 500 nM mouse GTSF1
Method in brief: (§1)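 Active affinity-purified piRISC (1 nM) loaded with one synthetic guide was mixed with a transcribed, DNA-blocked target RNA library (0.1 nM), with or without 500 nM GTSF1 partner protein, in HEPES–potassium acetate buffer at 33 °C for 0–8 or 0–960 min. Uncleaved targets were sequenced, normalised to depth and to weakly complementary targets, and pooled across three trials, with k3 capped at 0.0001 min^-1. The pre-steady-state cleavage rate was determined with a burst-and-steady-state fit.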

[2] = system: EfPiwi piRISC loaded with piRNA #1 (26 nt); assay: pre-steady-state target cleavage rate (min^-1); auxiliary factor: 500 nM Ephydatia muelleri Gtsf1; guide: piRNA #1 5'p-UGAGGUAGUAGGUUGUAUAGUAUCCA; MIWI and MILI are mouse PIWI proteins and EfPiwi is from a freshwater sponge; tags in brackets are library labels; higher = faster piRNA-guided slicing of the target
Method in brief: as §1

| Sequence | pre-steady-state target cleavage rate [1] | pre-steady-state target cleavage rate [2] |
| --- | --- | --- |
| GGAGAGGAUACUAUACUACCAACUACCUCA | 0.00796 ± 0.0017 | 0.00357 ± 0.0021 |
| GGAGACCAUUCUAUACAACCUACUACCACA | 0.159 ± 0.018 | 0.00335 ± 0.0031 |
| GGAGACCUAACUAUACAACCUACUACCUGA | 0.108 ± 0.03 | 0.00393 ± 0.002 |
| GGAGAGUGAUACUAUACAACCUACUACCUCA | 0.227 ± 0.016 | 0.171 ± 0.053 |
| GGAGACCAUACUAUACAUCCUACUUCCUCA | 0.176 ± 0.03 | 0.00272 ± 0.0026 |
| GGAGACGAUACUAUACAACCUACUUACCUCA | 0.169 ± 0.014 | 0.0069 ± 0.0023 |
| GGAGACGAUACUAUACUACGUACUACCUCA | 0.0345 ± 0.004 | 0.00413 ± 0.0027 |
| GGAGACCAUACUAUACAAGGUACUACCUCA | 0.0713 ± 0.0087 | 0.00335 ± 0.0029 |
| GGAGACGAUACUAUACAACCUACUCCCUCA | 0.106 ± 0.017 | 0.00312 ± 0.00092 |
| GGAGACCAUACUUUACAACCUACUUCCUCA | 0.0695 ± 0.018 | 0.00404 ± 0.0039 |
| GGAGACCAUUCUAUACAACGUACUACCUCA | 0.0141 ± 0.0029 | 0.00402 ± 0.0025 |
| GGAGACGAUACUAUUCAACCUACUACCACA | 0.161 ± 0.014 | 0.00322 ± 0.0017 |
| GGAGAGGAUACUAAACAAGCUACUACCUCA | 0.165 ± 0.014 | 0.00412 ± 0.0017 |
| GGAGACCAUACAAAACAACCUACUACCUCA | 0.0496 ± 0.014 | 0.00423 ± 0.0037 |
| GGAGAGGAUAAUAUACAACCUACUACCUCA | 0.135 ± 0.01 | 0.00772 ± 0.0036 |
| GGAGACCUAACUAUACAACCUAGUACCUCA | 0.016 ± 0.0088 | 0.00385 ± 0.0021 |
| GGAGACGAUACUAUACAACCUACUACCAGA | 0.125 ± 0.02 | 0.00503 ± 0.0015 |

| Sequence | pre-steady-state target cleavage rate [1] | pre-steady-state target cleavage rate [2] |
| --- | --- | --- |
| GGAGACCUUACUAUACAACCUACUACCAGA | 0.107 ± 0.017 | 0.00482 ± 0.0036 |
| GGAGUGGAUACUAUACAUCCUACUACCUGA | 0.0983 ± 0.018 | 0.00497 ± 0.0018 |
| GGAGACCUAACUAUACAACCUACUCCCUCA | 0.0941 ± 0.022 | 0.00341 ± 0.0031 |
| GGAGACCAUAGUAUACAACCUACUACCUCA | 0.118 ± 0.012 | 0.022 ± 0.0084 |
| GGAGUGGAUACUAUCAACCUACUACCUCA | 0.186 ± 0.0098 | 0.0872 ± 0.035 |
| GGAGACCUAACUAUACAACCUACUACCUUA | 0.12 ± 0.028 | 0.0211 ± 0.0092 |
| GGAGACCAUACAUACAACCUACUACCUCA | 0.119 ± 0.023 | 0.0126 ± 0.0066 |
| GGAGACCAUACUAUACAACGUACUAGCUCA | 0.00786 ± 0.0034 | 0.00358 ± 0.0035 |
| GGAGACGAUUCUAUACAACGUACUACCUCA | 0.0237 ± 0.0031 | 0.00356 ± 0.0021 |
| GGAGACGAUACUAUACAACCUACUACGAGA | 0.11 ± 0.034 | 0.00501 ± 0.0017 |
| GGAGAGGUACUAUACAACCUACUACCUCA | 0.089 ± 0.0084 | 0.00824 ± 0.0048 |
| GGAGAGGAUACUAUACAACCUAGCUACCUCA | 0.0538 ± 0.0062 | 0.0038 ± 0.0017 |
| GGAGACCAUUCAAUACAACCUACUACCUCA | 0.0561 ± 0.0083 | 0.0119 ± 0.0054 |
| GGAGAGGAUACUAUAGAACCUACUACGUCA | 0.0326 ± 0.0058 | 0.00228 ± 0.0021 |
| GGAGAGGAUACUAUACAACCUACAACCACA | 0.00451 ± 0.0037 | 0.00436 ± 0.0017 |
| GGAGACCUAUCUAUACAACCUACUACCUACA | 0.0858 ± 0.015 | 0.00445 ± 0.0039 |
